The record followed here is ChEMBL document CHEMBL1961873, “Compounds: GSK PKIS; Assays: Nanosyn kinase panel” (2012).

The target in test [1] is Calcium/calmodulin-dependent protein kinase type II subunit alpha (Homo sapiens) (UniProt Q9UQM7). The conditions noted are these: at 1 µM.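 Note: reported value is a mean percent inhibition of CAMK2A.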
Test [2] deals with Calcium/calmodulin-dependent protein kinase type II subunit delta (Homo sapiens) (UniProt Q13557). Conditions: at 0.1 µM.
Test [3] has the same target. Conditions: at 1 µM.
In test [4] the target is T1, Calcium/calmodulin-dependent protein kinase type IV (Homo sapiens) (UniProt Q16566).
T1 sequence (whole entry): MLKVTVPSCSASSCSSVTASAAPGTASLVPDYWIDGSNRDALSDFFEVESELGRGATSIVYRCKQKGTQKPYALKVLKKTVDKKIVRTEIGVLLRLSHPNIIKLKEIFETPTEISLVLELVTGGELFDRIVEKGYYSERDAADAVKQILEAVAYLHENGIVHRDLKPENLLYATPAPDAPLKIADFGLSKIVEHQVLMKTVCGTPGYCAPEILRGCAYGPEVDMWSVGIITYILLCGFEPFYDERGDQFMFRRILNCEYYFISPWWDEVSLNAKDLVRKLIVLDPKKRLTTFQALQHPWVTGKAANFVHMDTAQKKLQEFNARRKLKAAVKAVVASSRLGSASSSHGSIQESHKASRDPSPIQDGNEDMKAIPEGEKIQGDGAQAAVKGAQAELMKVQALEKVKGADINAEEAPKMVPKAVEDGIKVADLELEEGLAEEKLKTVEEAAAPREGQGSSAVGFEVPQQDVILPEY
The conditions noted are these: at 0.1 µM.

Test [5] concerns the target T1, Calcium/calmodulin-dependent protein kinase type IV (Homo sapiens). Conditions: at 1 µM.
In test [6] the target is T2, Serine/threonine-protein kinase Chk1 (Homo sapiens) (UniProt O14757).
T2 sequence (whole entry): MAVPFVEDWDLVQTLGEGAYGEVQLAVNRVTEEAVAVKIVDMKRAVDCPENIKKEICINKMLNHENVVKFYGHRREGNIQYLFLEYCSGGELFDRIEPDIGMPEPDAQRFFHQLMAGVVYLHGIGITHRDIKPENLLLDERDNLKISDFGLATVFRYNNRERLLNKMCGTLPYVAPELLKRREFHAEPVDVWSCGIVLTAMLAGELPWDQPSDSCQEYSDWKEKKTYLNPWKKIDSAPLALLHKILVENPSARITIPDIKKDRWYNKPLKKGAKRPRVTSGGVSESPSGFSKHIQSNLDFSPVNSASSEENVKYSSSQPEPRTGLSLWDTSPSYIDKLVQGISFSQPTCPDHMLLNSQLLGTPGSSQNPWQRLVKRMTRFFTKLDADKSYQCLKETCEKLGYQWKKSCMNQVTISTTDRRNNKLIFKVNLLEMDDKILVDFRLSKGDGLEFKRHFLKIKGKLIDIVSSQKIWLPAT
Conditions: at 0.1 µM.

Test [7] deals with T2, Serine/threonine-protein kinase Chk1 (Homo sapiens). The conditions noted are these: at 1 µM.
In test [8] the target is Serine/threonine-protein kinase Chk2 (Homo sapiens) (UniProt O96017). Conditions: at 0.1 µM.
Test [9] has the same target. Conditions: at 1 µM.
Test [10] deals with Death-associated protein kinase 1 (Homo sapiens) (UniProt P53355). Conditions: at 0.1 µM.
For test [11] the target is unchanged. The conditions noted are these: at 1 µM.
For test [12], the target named is T3, Serine/threonine-protein kinase DCLK2 (Homo sapiens) (UniProt Q8N568).
T3 sequence (whole entry): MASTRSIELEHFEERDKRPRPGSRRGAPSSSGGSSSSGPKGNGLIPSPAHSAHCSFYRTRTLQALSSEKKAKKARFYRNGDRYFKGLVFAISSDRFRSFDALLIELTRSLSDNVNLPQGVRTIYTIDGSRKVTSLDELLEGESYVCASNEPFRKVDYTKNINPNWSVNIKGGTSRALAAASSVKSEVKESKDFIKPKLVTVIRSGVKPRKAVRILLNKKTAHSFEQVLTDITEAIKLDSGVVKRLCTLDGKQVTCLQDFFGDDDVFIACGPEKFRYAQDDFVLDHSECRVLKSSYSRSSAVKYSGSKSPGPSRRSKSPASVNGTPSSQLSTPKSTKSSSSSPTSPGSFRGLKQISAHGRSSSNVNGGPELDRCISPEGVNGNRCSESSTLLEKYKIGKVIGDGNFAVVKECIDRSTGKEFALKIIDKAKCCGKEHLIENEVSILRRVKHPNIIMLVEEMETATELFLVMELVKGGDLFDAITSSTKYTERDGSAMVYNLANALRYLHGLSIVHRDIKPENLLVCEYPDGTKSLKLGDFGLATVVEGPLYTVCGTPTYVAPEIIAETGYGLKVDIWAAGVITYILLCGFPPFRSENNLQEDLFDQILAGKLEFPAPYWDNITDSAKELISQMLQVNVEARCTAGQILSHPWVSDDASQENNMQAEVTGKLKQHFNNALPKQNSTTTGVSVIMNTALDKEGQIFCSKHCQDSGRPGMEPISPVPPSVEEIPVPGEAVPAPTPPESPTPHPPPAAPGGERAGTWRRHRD
The conditions noted are these: at 0.1 µM.

For test [13], the target named is T3, Serine/threonine-protein kinase DCLK2 (Homo sapiens). Conditions: at 1 µM.
Test [14] deals with MAP kinase-activated protein kinase 2 (Homo sapiens) (UniProt P49137). The conditions noted are these: at 0.1 µM.
The target is the same in test [15]. The conditions noted are these: at 1 µM.
The target in test [16] is MAP kinase-activated protein kinase 3 (Homo sapiens) (UniProt Q16644). The conditions noted are these: at 0.1 µM.
Test [17] has the same target. Conditions: at 1 µM.
Test [18] deals with Serine/threonine-protein kinase MARK1 (Homo sapiens) (UniProt Q9P0L2). The conditions noted are these: at 0.1 µM.
Test [19] has the same target. Conditions: at 1 µM.
Test [20] concerns the target MAP/microtubule affinity-regulating kinase 3 (Homo sapiens) (UniProt P27448). Conditions: at 0.1 µM.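 Note: mean percent inhibition of MARK3 kinase activity, measured within the GSK PKIS screening panel.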

Sequence of Death-associated protein kinase 1 (Homo sapiens) (P53355 whole entry, looked up): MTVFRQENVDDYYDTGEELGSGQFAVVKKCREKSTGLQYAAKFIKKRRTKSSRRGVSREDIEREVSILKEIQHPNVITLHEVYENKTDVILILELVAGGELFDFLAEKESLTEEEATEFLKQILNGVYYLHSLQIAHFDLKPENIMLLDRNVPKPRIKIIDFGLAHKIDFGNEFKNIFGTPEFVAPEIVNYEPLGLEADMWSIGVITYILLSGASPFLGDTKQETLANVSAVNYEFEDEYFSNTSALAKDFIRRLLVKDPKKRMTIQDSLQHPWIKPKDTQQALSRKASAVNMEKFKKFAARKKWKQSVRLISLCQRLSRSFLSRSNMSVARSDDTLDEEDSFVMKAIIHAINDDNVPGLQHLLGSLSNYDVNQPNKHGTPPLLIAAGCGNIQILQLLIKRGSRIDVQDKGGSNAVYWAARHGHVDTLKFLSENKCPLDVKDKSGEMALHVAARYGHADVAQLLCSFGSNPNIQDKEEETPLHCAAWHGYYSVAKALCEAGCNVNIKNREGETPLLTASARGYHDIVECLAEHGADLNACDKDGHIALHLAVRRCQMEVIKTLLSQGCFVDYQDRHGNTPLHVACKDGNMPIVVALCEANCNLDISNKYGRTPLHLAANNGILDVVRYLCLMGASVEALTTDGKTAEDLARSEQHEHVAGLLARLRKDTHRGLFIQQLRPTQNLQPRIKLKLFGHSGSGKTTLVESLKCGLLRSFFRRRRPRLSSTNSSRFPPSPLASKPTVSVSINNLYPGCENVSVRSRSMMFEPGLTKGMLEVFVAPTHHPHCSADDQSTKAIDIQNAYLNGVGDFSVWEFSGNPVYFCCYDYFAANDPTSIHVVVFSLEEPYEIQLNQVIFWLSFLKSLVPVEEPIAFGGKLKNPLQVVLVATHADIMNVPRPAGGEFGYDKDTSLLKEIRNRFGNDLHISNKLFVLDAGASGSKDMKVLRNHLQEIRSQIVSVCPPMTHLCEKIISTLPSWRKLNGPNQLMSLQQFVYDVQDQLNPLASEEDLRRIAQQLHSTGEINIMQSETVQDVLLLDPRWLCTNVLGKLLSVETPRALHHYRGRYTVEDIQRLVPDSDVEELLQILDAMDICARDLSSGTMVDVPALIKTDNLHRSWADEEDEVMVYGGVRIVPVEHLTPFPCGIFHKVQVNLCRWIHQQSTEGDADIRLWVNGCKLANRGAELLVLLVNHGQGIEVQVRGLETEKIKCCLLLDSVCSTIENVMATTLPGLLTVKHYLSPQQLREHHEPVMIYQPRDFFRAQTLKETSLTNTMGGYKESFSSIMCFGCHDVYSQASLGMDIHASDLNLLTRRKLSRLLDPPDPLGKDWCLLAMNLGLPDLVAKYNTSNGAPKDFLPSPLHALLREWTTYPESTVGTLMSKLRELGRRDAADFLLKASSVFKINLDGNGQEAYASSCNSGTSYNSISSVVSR
Sequence of Serine/threonine-protein kinase MARK1 (Homo sapiens) (Q9P0L2 whole entry, looked up): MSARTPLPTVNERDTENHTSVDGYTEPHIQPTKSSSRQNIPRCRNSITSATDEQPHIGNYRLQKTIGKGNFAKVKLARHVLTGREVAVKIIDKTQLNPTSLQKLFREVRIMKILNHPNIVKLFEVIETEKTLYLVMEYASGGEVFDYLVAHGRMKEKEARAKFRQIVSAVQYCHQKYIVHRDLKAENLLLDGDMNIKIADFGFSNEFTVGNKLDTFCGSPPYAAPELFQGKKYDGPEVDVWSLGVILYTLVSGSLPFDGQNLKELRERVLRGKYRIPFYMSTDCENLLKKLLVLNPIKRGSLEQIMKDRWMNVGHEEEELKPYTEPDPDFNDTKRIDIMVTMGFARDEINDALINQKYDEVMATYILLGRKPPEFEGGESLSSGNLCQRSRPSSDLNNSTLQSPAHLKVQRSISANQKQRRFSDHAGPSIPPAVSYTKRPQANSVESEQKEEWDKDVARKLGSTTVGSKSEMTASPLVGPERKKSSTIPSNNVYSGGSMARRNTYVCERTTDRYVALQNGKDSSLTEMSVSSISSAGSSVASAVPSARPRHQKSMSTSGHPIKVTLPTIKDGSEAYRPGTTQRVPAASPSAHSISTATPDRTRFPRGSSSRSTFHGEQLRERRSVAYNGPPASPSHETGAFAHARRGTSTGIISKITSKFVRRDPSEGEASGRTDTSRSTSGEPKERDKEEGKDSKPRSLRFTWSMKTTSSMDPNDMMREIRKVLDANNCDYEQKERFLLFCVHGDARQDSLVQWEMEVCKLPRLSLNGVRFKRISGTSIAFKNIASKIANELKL
Sequence of Calcium/calmodulin-dependent protein kinase type II subunit alpha (Homo sapiens) (Q9UQM7 whole entry): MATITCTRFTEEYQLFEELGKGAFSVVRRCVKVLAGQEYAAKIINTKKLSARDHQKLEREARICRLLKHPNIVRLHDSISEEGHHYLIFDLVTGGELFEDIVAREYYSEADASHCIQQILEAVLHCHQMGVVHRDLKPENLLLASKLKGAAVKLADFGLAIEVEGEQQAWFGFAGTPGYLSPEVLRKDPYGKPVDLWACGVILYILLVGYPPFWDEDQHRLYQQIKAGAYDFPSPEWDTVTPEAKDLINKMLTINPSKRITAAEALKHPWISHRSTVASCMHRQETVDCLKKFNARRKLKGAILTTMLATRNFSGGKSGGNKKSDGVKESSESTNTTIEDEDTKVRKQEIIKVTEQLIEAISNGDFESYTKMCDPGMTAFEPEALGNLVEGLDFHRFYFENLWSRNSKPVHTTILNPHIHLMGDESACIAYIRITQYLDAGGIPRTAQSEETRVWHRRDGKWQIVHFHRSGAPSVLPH
Sequence of MAP kinase-activated protein kinase 2 (Homo sapiens) (P49137 whole entry, looked up): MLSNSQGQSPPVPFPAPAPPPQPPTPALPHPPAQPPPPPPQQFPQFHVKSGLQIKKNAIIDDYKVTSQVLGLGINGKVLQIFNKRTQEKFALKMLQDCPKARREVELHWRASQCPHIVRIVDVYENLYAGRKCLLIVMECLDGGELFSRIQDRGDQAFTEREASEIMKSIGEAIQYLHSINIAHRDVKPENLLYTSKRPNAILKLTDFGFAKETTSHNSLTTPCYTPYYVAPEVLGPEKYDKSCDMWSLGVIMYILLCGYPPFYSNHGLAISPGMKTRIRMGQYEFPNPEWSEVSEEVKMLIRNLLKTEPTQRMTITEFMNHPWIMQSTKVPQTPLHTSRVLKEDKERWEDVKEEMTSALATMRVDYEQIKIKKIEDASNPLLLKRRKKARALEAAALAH
Sequence of MAP/microtubule affinity-regulating kinase 3 (Homo sapiens) (P27448 whole entry, looked up): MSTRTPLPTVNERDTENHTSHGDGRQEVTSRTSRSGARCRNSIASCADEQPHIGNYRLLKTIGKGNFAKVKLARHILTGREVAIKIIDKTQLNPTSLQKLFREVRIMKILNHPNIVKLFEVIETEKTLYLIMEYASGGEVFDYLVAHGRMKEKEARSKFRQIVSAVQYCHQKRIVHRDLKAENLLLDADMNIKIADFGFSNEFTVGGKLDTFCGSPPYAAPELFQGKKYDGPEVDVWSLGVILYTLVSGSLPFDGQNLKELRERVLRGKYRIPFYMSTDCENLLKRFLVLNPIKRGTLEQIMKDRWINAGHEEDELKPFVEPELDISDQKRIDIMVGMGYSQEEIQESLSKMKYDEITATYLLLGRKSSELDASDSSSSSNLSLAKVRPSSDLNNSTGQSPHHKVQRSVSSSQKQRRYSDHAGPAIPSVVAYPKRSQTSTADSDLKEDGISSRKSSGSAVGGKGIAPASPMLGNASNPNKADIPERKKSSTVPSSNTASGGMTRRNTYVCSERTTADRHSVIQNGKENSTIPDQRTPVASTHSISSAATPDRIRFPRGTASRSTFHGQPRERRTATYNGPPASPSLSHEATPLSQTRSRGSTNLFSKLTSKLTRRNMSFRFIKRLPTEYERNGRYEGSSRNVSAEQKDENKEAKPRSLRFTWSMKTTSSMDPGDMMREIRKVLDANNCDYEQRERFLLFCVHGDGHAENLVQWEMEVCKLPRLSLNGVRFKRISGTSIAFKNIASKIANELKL
Sequence of MAP kinase-activated protein kinase 3 (Homo sapiens) (Q16644 whole entry, looked up): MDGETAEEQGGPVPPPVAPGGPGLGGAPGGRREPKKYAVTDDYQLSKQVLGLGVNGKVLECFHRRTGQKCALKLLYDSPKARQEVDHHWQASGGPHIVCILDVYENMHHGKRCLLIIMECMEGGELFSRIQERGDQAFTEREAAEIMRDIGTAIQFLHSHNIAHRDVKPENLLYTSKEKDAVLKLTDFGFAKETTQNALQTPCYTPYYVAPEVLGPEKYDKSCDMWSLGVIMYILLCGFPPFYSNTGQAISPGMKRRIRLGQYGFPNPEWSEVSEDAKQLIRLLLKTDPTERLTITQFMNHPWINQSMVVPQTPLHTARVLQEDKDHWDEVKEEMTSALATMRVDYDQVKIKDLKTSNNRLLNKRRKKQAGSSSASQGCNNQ
Sequence of Serine/threonine-protein kinase Chk2 (Homo sapiens) (O96017 whole entry): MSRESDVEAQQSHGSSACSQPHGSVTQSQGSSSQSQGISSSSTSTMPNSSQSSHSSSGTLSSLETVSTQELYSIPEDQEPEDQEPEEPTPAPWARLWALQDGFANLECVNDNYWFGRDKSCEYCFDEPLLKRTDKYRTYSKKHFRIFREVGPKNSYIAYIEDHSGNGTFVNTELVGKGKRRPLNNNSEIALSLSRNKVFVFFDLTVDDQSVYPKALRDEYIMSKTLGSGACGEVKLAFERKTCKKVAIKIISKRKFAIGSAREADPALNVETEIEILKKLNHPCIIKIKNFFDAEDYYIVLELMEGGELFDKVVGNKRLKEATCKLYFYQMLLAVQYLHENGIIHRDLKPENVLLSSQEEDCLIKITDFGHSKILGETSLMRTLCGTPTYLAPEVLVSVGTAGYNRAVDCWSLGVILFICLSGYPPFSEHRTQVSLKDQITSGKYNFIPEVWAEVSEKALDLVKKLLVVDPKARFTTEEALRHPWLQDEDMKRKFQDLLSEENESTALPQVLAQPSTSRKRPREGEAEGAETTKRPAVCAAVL

Consider `CN1CCN(C(=O)c2ccc(NC(=O)Nc3ccc(N(C)c4ccnc(Nc5ccc(CS(C)(=O)=O)cc5)n4)cc3)cc2)CC1`, for which the inhibition in test [1] is 3.13%; in test [2], 1.38%; in test [3], 3.39%; in test [4], 1.22%; in test [5] it was 1.48%; in test [6], 1.47%. The inhibition was 2.64% in test [7]; 5.54% in test [8]; 39.4% in test [9]; 2.86% in test [10]; 2.64% in [11]; -0.43% in test [12]. Besides, the inhibition in test [13] was 0.81%; in test [14], 0.81%; in test [15], 1.86%; in test [16] it was 2.24%; in [17], 3.23%; in test [18], 1.73%. Besides, the inhibition was found to be 15.2% in test [19] and 2.96% in test [20].
As for `Nc1nccc(-c2c(-c3ccc(F)cc3)ncn2CCCN2CCOCC2)n1`, the inhibition in test [1] was 2.46%; in test [2], 1.96%; in [3], 2.44%; in test [4], 0.27%; in [5], -0.08%; in test [6] it was 3.25%. The inhibition in test [7] stood at 5.25%; in test [8] it was 1.76%; in test [9], 4.69%; in [10] it was 5.49%; in [11], 5.9%; in test [12] it was 2.38%. Moreover, the inhibition in [13] is -0.25%; in test [14] it was 2.78%; in [15], 2.33%; in [16] it was 9.94%; in test [17], 23.5%; in [18], 3.81%. The inhibition in test [19] stood at 6.99%; in [20], 2.18%.
In the case of `NC(=O)c1sc(-n2cnc3ccccc32)cc1OCc1ccccc1Br`, the inhibition in test [1] stood at 3.18%; in test [2], 3.32%; in test [3], 7.99%; in test [4], 0.49%; in [5] it was 2.57%; in test [6], 9.58%. For the same compound, the inhibition is 13.2% in test [7]; 7.49% in [8]; 10.5% in test [9]; 12.3% in test [10]; 10.6% in test [11]; -1% in test [12]. Besides, the inhibition in [13] was -0.82%; in test [14], 4.58%; in [15], 6.13%; in test [16], 8.98%; in test [17], 12.7%; in test [18], 2.32%. Besides, the inhibition in test [19] was 5.92%; in test [20] it was -0.1%.
As to `COc1cc(/C=N/Nc2ncnc3c2cnn3C(C)C)ccc1O`, the inhibition in [1] is 0.99%; in [2], 0.75%; in [3], 3.93%; in test [4], 0.62%; in test [5] it was -1.97%; in test [6], 3.18%. Besides, the inhibition stood at 4.84% in [7]; 0.04% in test [8]; 1.88% in [9]; 1.63% in test [10]; 0.9% in [11]; 2.33% in test [12]. In addition, the inhibition in test [13] turned out to be 1.29%; in test [14], 0.78%; in test [15], 0.4%; in test [16] it was 0.97%; in test [17], 0.08%; in [18], 2.39%. Besides, the results for the inhibition in test [19] and in test [20] were 4.77% and 0.28%, respectively.
On to `ON=C1CCc2cc(-c3nc(C4CCNCC4)[nH]c3-c3ccncc3)ccc21`, for which the inhibition in test [1] was found to be 3.5%; in [2], 16.1%; in test [3], 2.8%; in [4], 1.25%; in test [5], 1.79%; in test [6], 0.67%. The inhibition was found to be 1.05% in test [7]; 0.01% in [8]; 0.8% in test [9]; 0.46% in [10]; 1.92% in test [11]; 2.56% in [12]. The inhibition in [13] was -0.17%; in test [14], -0.64%; in test [15], -0.71%; in test [16], 8.04%; in test [17], 26.9%; in [18], 0.47%. Further, the results for the inhibition in [19] and in test [20] were 1.75% and 0.82%, respectively.
For the compound `NC(=O)c1cccc(Nc2nccc(Nc3cccc(F)c3)n2)c1`, the inhibition is 0.53% in [1]; 0.45% in test [2]; 2.08% in [3]; 1.09% in test [4]; 1.02% in test [5]; 0.04% in test [6]. The inhibition in [7] was 1.52%; in [8], -0.9%; in test [9], 2.39%; in [10], 0.65%; in [11], -2.63%; in [12] it was -0.56%. For the same compound, the inhibition stood at 0.44% in test [13]; 0.22% in test [14]; 0.05% in test [15]; 1.51% in test [16]; 1.85% in test [17]; 0.81% in test [18]. For the same compound, the inhibition in test [19] was 2.94%; in test [20] it was 1.98%.
`O=C1Nc2ccc(-c3cccnc3)cc2C1=Cc1cc(Br)c(O)c(Br)c1`: the inhibition was 5.84% in test [1]; 3.26% in test [2]; 7.6% in test [3]; 0.54% in test [4]; -0.48% in test [5]; 3.16% in [6]. Besides, the inhibition in test [7] was 0.96%; in test [8] it was 3.4%; in test [9], 8.93%; in test [10], 1.41%; in [11], -6.21%; in test [12] it was 1.65%. Also, the inhibition was found to be 0.92% in test [13]; 1.36% in test [14]; 1.49% in test [15]; 2.4% in [16]; 2.92% in test [17]; 4.31% in test [18]. For the same compound, the inhibition is 9.1% in test [19] and 4.31% in [20].
